Sampled rows, rich in hits. Any-hit rate of the full collection: about 20%.
HCMV antiviral = qHTS Assay for inhibitors of the human cytomegalovirus (HCMV) | AID 1259415, 2018 | 410,000 tested, 4.5% active | activity change, negative = inhibition, % at 57.5 µM | HFF cells, HCMV-luciferase reporter, 72 h; active compounds read low; in the data active = activity change below about -60%; inconclusive = no clear call, values can overlap the other calls; inactive = above about -39%; also: % is scaled to controls: 0 for no effect and ±100 for the full control effect
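HFF cells seeded 16 h at 37C, treated with compounds, infected with luciferase-reporter HCMV at MOI 1 PFU/cell; luciferase read at 72 h post infection, normalized to buffer-only and Salinomycin controls.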
Pf growth 48h = Primary qHTS for delayed death inhibitors of the malarial parasite plastid, 48 hour incubation; P. falciparum luciferase growth in erythrocytes, 48 h; Potency, µM (highest dose often 28.7 µM), for inactives: at the highest dose activity change, negative = inhibition, most hits filed as inhibitors; 310,000 tested, 5.9% active; AID 504832, 2011; also: potency is read from the fitted curve at half-maximal effect; % is scaled to controls: 0 for no effect and ±100 for the full control effect
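Erythrocytes infected with P. falciparum carrying an integrated firefly luciferase reporter (2% hematocrit, 0.1% parasitemia final) were exposed to compounds in RPMI 1640 with 0.5% Albumax at 37 C, 5% CO2. Growth inhibition was scored as reduced luminescence.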
CHX counter = Cycloheximide Counterscreen for Small Molecule Inhibitors of Shiga Toxin | max response, % | cell reporter, cycloheximide protein synthesis inhibition counterscreen | 300,000 tested, 12% active; in the data active = max response mostly above about 13%, no sharp cut-off; inactive = mostly below about 14%; also: read at 38.3 µM for the half of the compounds with a filed dose; 0% is about no effect
Pf growth 96h = Primary qHTS for delayed death inhibitors of the malarial parasite plastid, 96 hour incubation | AID 504834, 2011 | 320,000 tested, 6.9% active | P. falciparum luciferase reporter growth, 96 h | Potency, µM (series often up to 28.7 µM), for the others: top-dose activity change, negative = inhibition, hits mostly inhibitors; also: potency is read from the fitted curve at half-maximal effect; % is scaled to controls: 0 for no effect and ±100 for the full control effect
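Two-generation exposure (96 h) targets delayed-death phenotype. Reporter parasites carrying integrated firefly luciferase, in red cells at 2% hematocrit and 0.05% parasitemia final, kept at 37 C, 5% CO2; luminescence loss indicates inhibition.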
Shiga toxin inh = A qHTS for Small Molecule Inhibitors of Shiga Toxin; inhibition, % at 38.7 µM; Vero cells, Shiga toxin protein synthesis inhibition reporter; 290,000 tested, 9.2% active; in the data active = inhibition mostly above about 28%, no sharp cut-off; inactive = mostly below about 43%; also: 0% is about no effect
Numbers without * were called inactive; i = inactive; u = inconclusive; x = not tested or not shown; [ ] = remark or other dose. Unless noted, calls follow the shape of the dose curve; as a rule, active = well fitted inhibition curve with a large enough effect; inconclusive = small, poorly fitted or top-dose-only effect, or another doubt; inactive = no such curve, though single readings can be large or run the other way.

SMILES | HCMV antiviral | Pf growth 48h | CHX counter | Pf growth 96h | Shiga toxin inh
CCOc1ccc(NC(=O)Cn2c(=O)n(CCCC(=O)NC3CCN(Cc4ccccc4)CC3)c(=O)c3ccccc32)cc1 | -7 | 5.2µM* | -3 | -22% | -4
O=C(CSc1nc2ccccc2c(=O)[nH]1)Nc1ccc(C(=O)O)cc1 | -9 | 40% | -5 | 21% | 2
O=C1CN=C(c2ccc(Br)cc2)c2c(sc3c2CCCC3)N1CCN1CCCCC1 | -97* | u | 7 | 42% | -5
CCc1c(C(=O)NNC(=S)NCCc2ccccc2)csc1C | 2 | 35% | 12* | 1% | 14
Fc1ccc(N=Cc2ccc[nH]2)cc1 | -29 | 16% | -3 | 24% | -21
CCCNC(=O)c1nnc2n1CCN(C(=O)CCc1ccccc1)C2 | -10 | x | x | x | x
CCn1c(/C=N/c2nc3ccccc3n2C)nc2ccccc21 | 25 | 32% | 13* | -13% | 24
Cc1cccc(N2CCN(C(=O)c3cn(C)c4ccc(S(=O)(=O)N(C)C)cc4c3=O)CC2C)c1 (centres undefined) | 22 | x | x | x | x
CCCCNC(=O)c1ccc(NC(=O)C2CCCO2)cc1 (centres undefined) | -90* | 57% | 11* | 17% | 10
O=C(c1ccc2[nH]c(=O)c(=O)[nH]c2c1)N1CCc2ccccc21 | 34 | 23% | -3 | 22% | -7
COc1ccc(NC2=Nc3ccccc3CC2)cc1 | 37 | 189% | 23* | u | 86
O=C1CC(c2ccccc2)CC(O)=C1C=Nc1ccccc1 (centres undefined) | 0 | -16% | 30* | 24% | 92*
O=C1NC(c2cccnc2)Nc2sc3c(c21)CCCC3 (centres undefined) | 89 | 105% | 33* | 76% | 61*
COC(=O)c1c(NC(=O)c2ccnn2C)sc(C)c1C | -12 | x | x | x | x
COC1=C(Nc2ccccc2)C(=O)C(OC)=C(Nc2ccccc2)C1=O | 71 | x | x | x | x
O=S(=O)(c1ccc2c(c1)OCCO2)N1CCN(S(=O)(=O)c2ccc3nc(Cl)c(Cl)nc3c2)CC1 | x | x | 27* | x | 18
CCOc1ccc2nc(NC(=O)CN3CCC(n4nnc5cc(F)ccc54)CC3)sc2c1 | -68* | u | 19 | 104% | 29
CCOc1cccc(C(=O)Nc2ccc3oc(-c4ccc(C(C)(C)C)cc4)nc3c2)c1 | -37 | x | x | x | x
CCCCCSc1nc2c(c(=O)[nH]c(=O)n2C)n1C(C)C | 37 | u | -5 | 12µM* | -9
Cc1c(C(=O)OCC(C)(C)CN(C)C)oc2ccccc12 | 12 | 52% | 44* | 30% | 87*
COc1ccc(N2CCN(C(=O)c3cccc(Cn4cc(Cl)cn4)c3)CC2)cc1 | 7 | -40% | 8 | u | 17
O=S1(=O)C[C@@H](N2CC[C@@H](O)C2)[C@H](COCc2ccccc2)N1 | 11 | x | x | x | x
COC(=O)CSc1nnc(CNC(=O)c2cc(OC)cc(OC)c2)n1-c1ccc(F)cc1 | -7 | -8% | 3 | 20% | 19
O=C(CCC(C(=O)c1ccccc1)c1ccccc1)c1ccccc1 (centres undefined) | -12 | x | x | x | x
COc1cc(CCCN2CCNC[C@H]2Cc2cccc3ccccc23)cc(OC)c1OC | 4 | x | x | x | x
SMILES | HCMV antiviral | Pf growth 48h | CHX counter | Pf growth 96h | Shiga toxin inh
COc1ccccc1Nc1nc(N2CCOCC2)nc(N2CCOCC2)n1 | u | u | -11 | 10µM* | 12
O=C1C2=C(Nc3ccccc3SC2c2ccc(C(F)(F)F)cc2)c2ccccc21 (centres undefined) | -99* | x | x | x | x
CN1CCN(c2cc3c(nn2)Oc2ccccc2N3C)CC1 | x | 70% | x | 30% | x
O=C(COC(=O)CCSc1ccc(Cl)cc1)NCc1ccco1 | -33 | 43% | 19* | 44% | 53
COc1ccc(OCc2cc(C(=O)N3CCSCC3)no2)c(Cl)c1 | 27 | 303% | 67* | u | 143*
Cn1c(=O)c2c(nc(CN3CCN(C(c4ccccc4)c4ccccc4)CC3)n2CCCO)n(C)c1=O | -11 | 2.9µM* | -1 | -5% | -6
Cc1cc(C)nc(N/N=C/c2cc3c(cc2[N+](=O)[O-])OCO3)n1 | u | -11% | 15 | -20% | 1
CC(C)(C)c1ccc(-c2nc3c(C#N)c(-c4ccc5c(c4)OCO5)ccn3n2)cc1 | u | 8.3µM* | 4 | u | -6
CC(C)(C)C1CCC(=NNC(=O)CC(=O)NCc2ccccc2)CC1 (centres undefined) | -5 | 10% | -3 | 2.1µM* | -3
Cc1ccc(S(=O)(=O)N2CCN(C(=O)/C=C/c3ccco3)CC2)cc1 | -37 | 6.6µM* | 2 | 1.9µM* | -5
CCNC(=O)/C(C#N)=C/c1c(N2CCN(Cc3ccc4c(c3)OCO4)CC2)nc2c(C)cccn2c1=O | -18 | 7.4µM* | -2 | 3.7µM* | -19
COc1ccc(/C=N/NC(=O)Cc2cccs2)cc1 | 79 | 91% | 62* | u | 64*
CCCN1C(=O)/C(=C\C=C2\N(CC)c3ccccc3C2(C)C)SC1=S | -19 | 5.2µM* | 0 | -4% | -5
C/C=C/c1ccc(OCCn2nnc3ccccc32)c(OC)c1 | 89 | 33% | 35* | -16% | 25
COc1ccc(NC(=O)N2CCc3ccccc32)cc1 | 22 | 126% | 29* | x | 38
C=CCOc1ccc(C(=O)/C=C2/C(=O)Nc3ccccc32)cc1 | -69* | 1% | -2 | -5% | -11
CCOC(=O)C1(CCOC)CCN(C2C3CC4CC(C3)CC2C4)CC1 (centres undefined) | 6 | 31% | -3 | 6% | -1
O=C(CCSCc1ccccc1F)NCc1ccc(F)cc1 | 3 | x | 0 | 2.3µM* | 2
O=C(CN1CCN(C2CCCCC2)CC1)NCCC1=CCCCC1 | -28 | 18% | 11 | 17%[5.75 µM] | -2
O=C(CC1CC1)N1CC(=O)N2[C@@H](CO)[C@@H](c3ccc(Br)cc3)[C@@H]2C1 | -21 | x | x | x | x
COc1ccc(/C=C/C(=O)Nc2ccccc2C(=O)N2CCCC2)cc1 | 12 | -10% | 24 | -3% | 53*
CC(=O)Nc1ccc(S(=O)(=O)N2CCN(CCCOc3ccccc3Cl)CC2)cc1 | -67* | x | -3 | 6.6µM* | -12
Cc1ccc(C(=O)CSC2=C(C#N)C(c3ccco3)C3=C(CC(C)(C)CC3=O)N2)cc1 (centres undefined) | -68* | x | -5 | 0% | -12
N#Cc1c(NC(=O)CSc2nc(-c3ccccc3)cc(C(F)(F)F)n2)sc2c1CCC2 | 0 | 3% | -1 | 31% | -18
O=C(O)c1ccc2c(c1)C(=O)N(c1cccc(C(=O)/C=C/c3ccccc3)c1)C2=O | 134 | 37% | 28* | i | 52*
O=C(c1cc2c(=O)n3ccccc3nc2s1)N1CCN(c2cccc(Cl)c2)CC1 | -33 | -8% | 2 | u | -4
O=C(Nc1ccc2c(c1)OCO2)c1cc(-c2cccnc2)nc2ccccc12 | -33 | 0% | 16* | u | 71
COc1cc(NC(=O)c2ccnn2C)c(OC)cc1Cl | 14 | -4% | -4 | 25% | -17

Source: PubChem BioAssay (National Center for Advancing Translational Sciences (NCATS))
